Screening data from PubChem.
NadD block: NadD (S. aureus) enzyme inhibition; purified NadD enzyme, colorimetric absorbance read-out; inhibition, % at 20 µM; 360,000 compounds, 0.78% hits; in the data active means inhibition above about 26%
rCAG binder: r(CAG) repeat RNA binding; TO-PRO-1 dye displacement fluorescence; inhibition, % at 3 µM; 370,000 compounds, 1.3% hits; AID 651821;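 active means inhibition above the plate cutoff, the mean of all test compounds on that plate plus 3 SD, cut at about 35% in these data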;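 further: 0% = DMSO alone and 100% = 100 µM mitoxantrone as full dye displacement; higher means more dye released from RNA so lower well fluorescence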
NR3A LBD binder: NR3A (human) ligand-binding domain modulation; NR3A LBD differential scanning fluorimetry, Tm shift; 0% = protein alone, 100% = glycine-bound protein; Tm shift relative to glycine control, % at 25 µM; 340,000 compounds, 2.5% hits;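 active means melting temperature shift of at least 10% of the positive control shift, at one fixed dose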
FAS TE block: blocks the thioesterase domain of human fatty acid synthase. P49327. recombinant FAS-TE, OMFH fluorogenic substrate, fluorescence endpoint. inhibition, % at 15 µM. 360,000 compounds, 0.67% hits. AID 602261;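 active means compounds whose normalised, plate-corrected inhibition of enzyme fluorescence in the single-dose primary screen is 50% or more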;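 further: 0% = DMSO with enzyme and 100% = substrate without enzyme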
* marks the source's active call; other numbers are inactive results. An excerpt weighted towards active compounds, which were near 4.3% of everything screened.

Results for CCc1c(-c2ccccc2F)ncn1CCc1ccccc1OC ?
rCAG binder: -2

Results for CCCNC(=O)Cn1c(=O)/c(=C\c2ccc(-c3ccc([N+](=O)[O-])cc3)o2)s/c1=C\C(=O)C(C)(C)C ?
NadD block: 30*; NR3A LBD binder: -2; FAS TE block: -190

What do the screens show for `COc1ccc(CCN2CC(=O)N3CCc4ccc(N5CCOCC5)cc4C3CC2=O)cc1OC` (stereo unspecified)?
rCAG binder: 5

How did N#C/C(=C/c1ccc(-c2ccc(S(N)(=O)=O)cc2)o1)C(=O)Nc1ccccc1 do in these assays?
NadD block: 6; rCAG binder: 11; NR3A LBD binder: 23*; FAS TE block: 0

What do the screens show for `COc1ccccc1CCn1cnc(-c2ccc(F)cc2)c1CC(C)C`?
rCAG binder: -1

Results for O=C(Nc1ccc(Cl)cc1)c1ccc(-c2ccccn2)s1 ?
NadD block: 1; rCAG binder: 2; NR3A LBD binder: 31*; FAS TE block: -4

What do the screens show for `O=c1oc2c(O)c(O)cc3c(=O)oc4c(O)c(O)cc1c4c23`?
NadD block: 26; NR3A LBD binder: -18; FAS TE block: 84*

What do the screens show for `Cc1ccc(S(=O)(=O)N(CC(=O)Nc2ccc(Cl)c([N+](=O)[O-])c2)C2CCCCC2)cc1`?
NadD block: 1; rCAG binder: 22; NR3A LBD binder: 11*; FAS TE block: 43

Results for COc1ccc(C(=O)Nc2cccc(C)c2)cc1 ?
NadD block: -6; rCAG binder: -1; NR3A LBD binder: 17*; FAS TE block: -2

What do the screens show for `CCOc1ccc(-c2c(C(=O)N/N=C/c3ccc(C)cc3)nnn2-c2nonc2N)cc1`?
NadD block: 5; rCAG binder: 6; NR3A LBD binder: 7; FAS TE block: 22

Results for O=C(N/N=C/c1cn(-c2cccs2)nc1-c1ccccc1)c1ccccc1Br ?
NadD block: 17; rCAG binder: 22; NR3A LBD binder: 11*; FAS TE block: 31

Results for O=S1(=O)N=C(Nc2ccc(O)cc2)c2ccccc21 ?
NadD block: -4; rCAG binder: 1; NR3A LBD binder: 19*; FAS TE block: -9

What do the screens show for `C[C@@]12C(=O)N(c3ccc(F)cc3)C(=O)N1[C@@H]1c3ccccc3OC[C@@H]1[C@H]2c1ccccc1`?
NadD block: 0; rCAG binder: -6; NR3A LBD binder: 1; FAS TE block: 25

What do the screens show for `c1csc(C2Nc3ccccc3-c3nc4ccccc4n32)c1` (stereo unspecified)?
NadD block: 10; rCAG binder: 8; NR3A LBD binder: 24*; FAS TE block: -2

How did COc1ccc(N2CCN(CCNS(=O)(=O)c3ccc(Br)s3)CC2)cc1 do in these assays?
rCAG binder: 1

What do the screens show for `O=C(CC1CCCC1)N1CC[C@H]2[C@H](CCCN2Cc2ccccc2)C1`?
rCAG binder: 0

How did CCS(=O)(=O)Nc1ccc2c(c1)C(=O)N(C)[C@@H]1CC[C@H](CC(=O)NCCOC)O[C@H]1CO2 do in these assays?
rCAG binder: 0

Results for Cc1c(OC(C)C(=O)NC(Cc2c[nH]c3ccc(O)cc23)C(=O)O)ccc2c1oc(=O)c1ccccc12 (stereo unspecified) ?
NadD block: 3; rCAG binder: 58*; NR3A LBD binder: 0; FAS TE block: -4

What do the screens show for `Cc1ccc(C)c(NC(=O)C(OC(=O)c2ccc(CO)cc2)c2ccccc2)c1` (stereo unspecified)?
NadD block: -6; rCAG binder: -3; NR3A LBD binder: 1; FAS TE block: -2

Results for Nc1ccccc1-c1ccccc1N ?
NadD block: -2; rCAG binder: -6; NR3A LBD binder: 0; FAS TE block: -7

How did O=C(Nc1ccc2c(c1)CCC2)c1cc(S(=O)(=O)N2CCN(c3ccccc3)CC2)ccc1Cl do in these assays?
NadD block: 32*; rCAG binder: 14; NR3A LBD binder: -1; FAS TE block: 16

What do the screens show for `O=C(Nc1cccc(-c2nc3ccccc3[nH]2)c1)c1cccc(NC(=O)c2ccco2)c1`?
NadD block: 28; rCAG binder: 19; NR3A LBD binder: 20*; FAS TE block: 1

What do the screens show for `O=C(/C=C/c1ccc2c(c1)OCO2)c1ccc(O)cc1O`?
NadD block: -5; rCAG binder: 15; NR3A LBD binder: 32*; FAS TE block: 6

Results for Oc1c(/C=N/c2ccccn2)sc2ccccc12 ?
NadD block: -2; rCAG binder: 2; NR3A LBD binder: -14; FAS TE block: -5

How did COc1ccc([C@@H]2CC=C(C(=O)O)[C@H](c3cccc(Cl)c3)N2S(=O)(=O)c2ccccc2C)cc1 do in these assays?
NadD block: 4; rCAG binder: 74*; NR3A LBD binder: 0; FAS TE block: -6

What do the screens show for `NC(=S)NN=Cc1ccc(-c2ccc(S(=O)(=O)Nc3ncccn3)cc2)o1`?
NadD block: 20; rCAG binder: 30; NR3A LBD binder: -1; FAS TE block: -9

Results for Cc1ccc(S(=O)(=O)NNC(=O)c2cc3cc4ccccc4nc3s2)cc1 ?
NadD block: 10; rCAG binder: 36*; NR3A LBD binder: 1; FAS TE block: 5

What do the screens show for `Cc1ncsc1C(=O)Nc1cccc(C(F)(F)F)c1`?
NadD block: -3; rCAG binder: -3; NR3A LBD binder: 27*; FAS TE block: -2

How did COC(=O)C1=C(C)N(Cc2ccc(Br)cc2)C(=S)NC1c1ccccc1 (stereo unspecified) do in these assays?
rCAG binder: 6

How did Fc1cccc(Nc2ncnc3c2cnn3-c2ccccc2)c1 do in these assays?
NadD block: -6; rCAG binder: 7; NR3A LBD binder: 28*; FAS TE block: 14

What do the screens show for `O=C(CCc1ccccc1)N[C@H]1[C@H](OC(=O)c2ccco2)CCC[C@@]12C(=O)N(Cc1ccccc1)c1ccccc12`?
rCAG binder: 5

Results for CCN(Cc1cn(Cc2ccccc2)nn1)S(=O)(=O)c1ccc(N2CCCC2)cc1Br ?
rCAG binder: 7

How did COc1cc(SSc2cc(OC)cc([N+](=O)[O-])c2N)c(N)c([N+](=O)[O-])c1 do in these assays?
NadD block: 26; rCAG binder: 19; NR3A LBD binder: 37*; FAS TE block: 0

What do the screens show for `N#CCC(=O)N/N=C/c1c2ccccc2cc2ccccc12`?
NadD block: -3; rCAG binder: 11; NR3A LBD binder: -1; FAS TE block: -7

What do the screens show for `O=C(NCc1ccco1)c1ccc(S(=O)(=O)N2CCOCC2)cc1`?
NadD block: 3; rCAG binder: 16; NR3A LBD binder: -1; FAS TE block: -4

Results for O=C(NC(=S)Nc1ccc(F)c([N+](=O)[O-])c1)c1ccccc1F ?
NadD block: -1; rCAG binder: 5; NR3A LBD binder: -6; FAS TE block: 23

Results for CC(=O)c1cc(-c2cccc(C#N)c2)c(=O)n2c1CCC2 ?
rCAG binder: 4

Results for Cc1nnsc1-c1onc(C)c1C(=O)Nc1cc(Cl)cc(Cl)c1 ?
NadD block: -11; rCAG binder: 2; NR3A LBD binder: 7; FAS TE block: 45

How did CCN(CC(=O)NC1CCCC1)S(=O)(=O)c1ccc(Br)cc1 do in these assays?
NadD block: -3; rCAG binder: -3; NR3A LBD binder: 11*; FAS TE block: 0
